± gives the standard deviation of the averaged measurements.
Tested on: Listeria monocytogenes 10403S
Test: growth inhibition relative to ceftriaxone-alone control; higher = stronger potentiation of ceftriaxone growth inhibition
Conditions: 10 µM; ceftriaxone 1 ug/ml; 12 h
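Note: End-point A600 read in BHI broth at 37 °C with 2% DMSO, inhibition computed as (1 − OD with compound plus ceftriaxone ÷ OD with ceftriaxone only) × 100.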

| Structure (SMILES) | growth inhibition [%] |
| --- | --- |
| NS(=O)(=O)c1ccc(-c2ccc3c(NC(=O)C4CC4)n[nH]c3c2)cc1 | -10.8 ± 16 |
| CC(=O)Nc1nc(C)c(-c2ccc(Cl)c(S(=O)(=O)NCCO)c2)s1 | 29.5 ± 2 |
| CCS(=O)(=O)c1cccc(-c2cc(C(=O)NC3CCN(C)CC3)c(C)c3[nH]c4ncc(C)cc4c23)c1 | 31.1 ± 6.9 |
| NS(=O)(=O)c1ccc(N/N=C2\C(=O)Nc3cccc(CCc4ccncc4)c32)cc1 | -4.56 ± 8.2 |
| Cc1ccc(-n2nc(C(C)(C)C)cc2NC(=O)Nc2ccc(OCCN3CCOCC3)c3ccccc23)cc1 [BIRB 796 (Doramapimod)] | 10.5 ± 14 |
| Cc1ccc(-c2cc3c(NC(=O)C4CC4)ncnc3o2)cc1 | -3.41 ± 5.3 |
| COc1cc(Nc2ncc(-c3ccccc3)o2)cc(OC)c1 | 17 ± 3.9 |
| CC(C)n1nc(-c2cc3cc(O)ccc3[nH]2)c2c(N)ncnc21 | 16.2 ± 10 |
| Cc1nn(C)c2cc(N(C)c3ccnc(Nc4cccc(S(N)(=O)=O)c4)n3)ccc12 | 10.1 ± 1.2 |
| N#Cc1c(NC(=O)CN2CCOCC2)sc2c1CCCC2 | 9.96 ± 12 |
| Cc1ccc(C(=O)NC2CC2)cc1-c1ccc2[nH]ncc2c1 | 8.37 ± 0.62 |
| Cc1ccc(C(=O)Nc2ccc(CN3CCN(C)CC3)c(C(F)(F)F)c2)cc1C#Cc1cnc2cccnn12 | 94.4 ± 3.5 |
| O=C1NC(=O)C(c2ccc(Cl)cc2)=C1Nc1ccc(Cl)c(C(=O)O)c1 | 6.2 ± 5.4 |
| O=C1Nc2ccccc2/C1=C/Nc1ccc(-n2cncn2)cc1 | 0.116 ± 3.5 |
| CNC(=O)Nc1ccc(-c2nc(N3CC4CCC(C3)O4)c3cnn(C4CCC5(CC4)OCCO5)c3n2)cc1 | 7.7 ± 6.6 |
| Nc1nc(N)c2nc(-c3cccc(O)c3)c(-c3cccc(O)c3)nc2n1 | 63 ± 19 |
| Fc1ccc(-c2ncn(C3CCNCC3)c2-c2ccnc(Oc3ccc(Oc4ccccc4)cc3)n2)cc1 | 12.2 ± 24 |
| Nc1nonc1-c1nc2cnccc2n1C1CC1 | -9.63 ± 4.1 |
| O=C(Nc1n[nH]c2nc(-c3ccco3)c(Br)cc12)C1CC1 | -3.36 ± 3.1 |

| Structure (SMILES) | growth inhibition [%] |
| --- | --- |
| CCCN1CCC(Oc2cc(Nc3nc(Nc4cccc(F)c4C(N)=O)c4cc[nH]c4n3)c(OC)cc2Cl)CC1 | -13.1 ± 20 |
| CCc1cccc(CC)c1NC(=O)N1Cc2[nH]nc(NC(=O)c3ccc(N4CCN(C)CC4)cc3)c2C1 | 33.1 ± 4.9 |
| CN(C)C/C=C/C(=O)Nc1cc2c(Nc3ccc(F)c(Cl)c3)ncnc2cc1O[C@H]1CCOC1 [Afatinib (BIBW2992)] | 45.41 ± 0.44 |
| Cc1cc(O)cc(C)c1/C=C/c1cncc(C(N)=O)c1 | -0.223 ± 2.4 |
| c1cncc(CN2CCC(n3ncc4c(N5CCOCC5)nc(-c5ccc6[nH]ccc6c5)nc43)CC2)c1 | 37.1 ± 17 |
| CO[C@H]1C[C@@H]2CC[C@@H](C)[C@@](O)(O2)C(=O)C(=O)N2CCCC[C@H]2C(=O)O[C@H]([C@H](C)C[C@@H]2CC[C@@H](O)[C@H](OC)C2)CC(=O)[C@H](C)/C=C(\C)[C@@H](O)[C@@H](OC)C(=O)[C@H](C)C[C@H](C)/C=C/C=C/C=C/1C [Rapamycin (Sirolimus)] | 30.2 ± 26 |
| CC(=O)Nc1cccc(-n2c(=O)n(C3CC3)c(=O)c3c(Nc4ccc(I)cc4F)n(C)c(=O)c(C)c32)c1 | 31.3 ± 12 |
| O=C1NC(=O)/C(=C/c2ccc(-c3ccc(F)cc3O)o2)S1 | 70.7 ± 9.8 |
| NS(=O)(=O)c1ccc(N/N=C2\C(=O)Nc3ccc(C(=O)NCc4ccncc4)cc32)cc1 | -9.46 ± 18 |
| CC1=C(C(=O)Nc2ccc3[nH]ncc3c2)C(c2ccc(F)cc2)NC(=O)N1 (stereo not drawn) | 2.29 ± 1.7 |
| C=CC(=O)Nc1cccc(Oc2nc(Nc3ccc(N4CCN(C)CC4)cc3)ncc2Cl)c1 | 13.3 ± 3.3 |
| COc1ccc(-c2cc3c(N)ncnc3o2)cc1 | -3.61 ± 1.9 |
| CN(C)C1CCN(C(=O)c2ccc(NC(=O)Nc3ccc(-c4nc(N5CCOCC5)nc(N5CCOCC5)n4)cc3)cc2)CC1 | 22.7 ± 7.4 |
| CC(C)c1ccc2c(c1)NC(=O)/C2=N/Nc1ccc(S(N)(=O)=O)cc1 | -0.275 ± 0.88 |
| NS(=O)(=O)c1ccc(Nc2ncc(-c3ccccc3)o2)cc1 | 6.88 ± 6.9 |
| CS(=O)(=O)CCNCc1ccc(-c2ccc3ncnc(Nc4ccc(OCc5cccc(F)c5)c(Cl)c4)c3c2)o1 [Lapatinib Ditosylate (Tykerb)] | 42 ± 16 |
| COc1cc2ncn(-c3cc(OCc4ccccc4C(F)(F)F)c(C(=O)N(C)C)s3)c2cc1OC | -5.41 ± 4.1 |
| CCn1c(-c2nonc2N)nc2ccncc21 | -0.136 ± 1.1 |
| Nc1ncnc2c1c(-c1cnc3[nH]ccc3c1)nn2C1CCCC1 | 42.9 ± 23 |
